# Laboratory results as given in the supplement of paper PMC4466140.
# Columns and labels:
# Assay in all cases: SPOT peptide array binding signal intensity (averaged, normalized) (arbitrary units (background-subtracted, floor 0; scale differs between SH3 domains)); higher = stronger binding of the SH3 domain to the peptide
# AgAbp1 = target: AgAbp1
# Procedure, shortened: (§1)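 SH3 domains from four yeast species were expressed as GST fusions in E. coli BL21(DE3) and purified on glutathione Sepharose. Each was incubated at 10 μg/ml overnight at 4°C in TBS-based blocking buffer on cellulose membranes bearing synthetic 15-mer peptides, in which serines replaced cysteines. Bound protein was detected with anti-GST antibody, an HRP anti-mouse secondary and luminol, then imaged and quantified with Genespotter. The binding signal is the normalized, background-subtracted spot intensity averaged over replicates, in arbitrary units that are not the same from one domain to another.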
# AgBbc1 = target: AgBbc1
# Procedure, shortened: as §1
# AgBem1-D1 = target: AgBem1-D1
# Procedure, shortened: as §1
# AgBzz1-D1 = target: AgBzz1-D1
# Procedure, shortened: as §1
# AgBzz1-D2 = target: AgBzz1-D2
# Procedure, shortened: as §1
# AgCyk3 = target: AgCyk3
# Procedure, shortened: as §1
# AgFus1 = target: AgFus1
# Procedure, shortened: as §1
# AgHof1 = target: AgHof1
# Procedure, shortened: as §1
# AgHse1 = target: AgHse1
# Procedure, shortened: as §1
# AgLsb1 = target: AgLsb1
# Procedure, shortened: as §1
# AgLsb4 = target: AgLsb4
# Procedure, shortened: as §1
# AgMyo5 = target: AgMyo5
# Procedure, shortened: as §1
# AgNbp2 = target: AgNbp2
# Procedure, shortened: as §1
# AgRvs167 = target: AgRvs167
# Procedure, shortened: as §1
# AgSho1 = target: AgSho1
# Procedure, shortened: as §1
# AgSla1-D1-D2 = target: AgSla1-D1-D2
# Procedure, shortened: as §1
# AgSla1-D3 = target: AgSla1-D3
# Procedure, shortened: as §1
# CaAbp1-D1 = target: CaAbp1-D1
# Procedure, shortened: as §1
# CaAbp1-D2 = target: CaAbp1-D2
# Procedure, shortened: as §1
# CaBbc1 = target: CaBbc1
# Procedure, shortened: as §1
# CaBem1-D1 = target: CaBem1-D1
# Procedure, shortened: as §1
# CaBzz1-D1 = target: CaBzz1-D1
# Procedure, shortened: as §1
# CaBzz1-D2 = target: CaBzz1-D2
# Procedure, shortened: as §1
# CaCyk3 = target: CaCyk3
# Procedure, shortened: as §1
# CaFus1 = target: CaFus1
# Procedure, shortened: as §1
# CaHof1 = target: CaHof1
# Procedure, shortened: as §1
# CaHse1 = target: CaHse1
# Procedure, shortened: as §1
# CaLsb1 = target: CaLsb1
# Procedure, shortened: as §1
# CaLsb4 = target: CaLsb4
# Procedure, shortened: as §1
# CaMyo5 = target: CaMyo5
# Procedure, shortened: as §1
# CaNbp2 = target: CaNbp2
# Procedure, shortened: as §1
# CaRvs167 = target: CaRvs167
# Procedure, shortened: as §1
# CaRvs167-3 = target: CaRvs167-3
# Procedure, shortened: as §1
# CaSho1 = target: CaSho1
# Procedure, shortened: as §1
# CaSla1-D1-D2 = target: CaSla1-D1-D2
# Procedure, shortened: as §1
# CaSla1-D3 = target: CaSla1-D3
# Procedure, shortened: as §1
# ScAbp1 = target: ScAbp1
# Procedure, shortened: as §1
# ScBbc1 = target: ScBbc1
# Procedure, shortened: as §1
# ScBem1-D1 = target: ScBem1-D1
# Procedure, shortened: as §1
# ScBzz1-D1 = target: ScBzz1-D1
# Procedure, shortened: as §1
# ScBzz1-D2 = target: ScBzz1-D2
# Procedure, shortened: as §1
# ScCyk3 = target: ScCyk3
# Procedure, shortened: as §1
# ScFus1 = target: ScFus1
# Procedure, shortened: as §1
# ScHof1 = target: ScHof1
# Procedure, shortened: as §1
# ScHse1 = target: ScHse1
# Procedure, shortened: as §1
# ScLsb1 = target: ScLsb1
# Procedure, shortened: as §1
# ScLsb2 = target: ScLsb2
# Procedure, shortened: as §1
# ScLsb3 = target: ScLsb3
# Procedure, shortened: as §1
# ScLsb4 = target: ScLsb4
# Procedure, shortened: as §1
# ScMyo3 = target: ScMyo3
# Procedure, shortened: as §1
# ScMyo5 = target: ScMyo5
# Procedure, shortened: as §1
# ScNbp2 = target: ScNbp2
# Procedure, shortened: as §1
# ScPex13 = target: ScPex13
# Procedure, shortened: as §1
# ScRvs167 = target: ScRvs167
# Procedure, shortened: as §1
# ScSho1 = target: ScSho1
# Procedure, shortened: as §1
# ScSla1-D1-D2 = target: ScSla1-D1-D2
# Procedure, shortened: as §1
# ScSla1-D3 = target: ScSla1-D3
# Procedure, shortened: as §1
# SpAbp1-D1 = target: SpAbp1-D1
# Procedure, shortened: as §1
# SpBbc1 = target: SpBbc1
# Procedure, shortened: as §1
# SpBzz1-D1 = target: SpBzz1-D1
# Procedure, shortened: as §1
# SpBzz1-D2 = target: SpBzz1-D2
# Procedure, shortened: as §1
# SpCyk3 = target: SpCyk3
# Procedure, shortened: as §1
# SpHof1 = target: SpHof1
# Procedure, shortened: as §1
# SpHof1-2 = target: SpHof1-2
# Procedure, shortened: as §1
# SpHof1-3 = target: SpHof1-3
# Procedure, shortened: as §1
# SpHse1 = target: SpHse1
# Procedure, shortened: as §1
# SpLsb1 = target: SpLsb1
# Procedure, shortened: as §1
# SpLsb4 = target: SpLsb4
# Procedure, shortened: as §1
# SpMyo1 = target: SpMyo1
# Procedure, shortened: as §1
# SpNbp2 = target: SpNbp2
# Procedure, shortened: as §1
# SpPex13 = target: SpPex13
# Procedure, shortened: as §1
# SpRvs167 = target: SpRvs167
# Procedure, shortened: as §1
# SpSla1-D1-D2 = target: SpSla1-D1-D2
# Procedure, shortened: as §1
# SpSla1-D3 = target: SpSla1-D3
# Procedure, shortened: as §1
binder,measurement,setting,value
ILARAILTIPRVLDK,SPOT peptide array binding signal intensity,AgAbp1,2
same,SPOT peptide array binding signal intensity,AgBbc1,50
same,SPOT peptide array binding signal intensity,AgBem1-D1,162
same,SPOT peptide array binding signal intensity,AgBzz1-D1,107
same,SPOT peptide array binding signal intensity,AgBzz1-D2,121
same,SPOT peptide array binding signal intensity,AgCyk3,11
same,SPOT peptide array binding signal intensity,AgFus1,1100
same,SPOT peptide array binding signal intensity,AgHof1,34.5
same,SPOT peptide array binding signal intensity,AgHse1,500
same,SPOT peptide array binding signal intensity,AgLsb1,1.5
same,SPOT peptide array binding signal intensity,AgLsb4,1390
same,SPOT peptide array binding signal intensity,AgMyo5,1
same,SPOT peptide array binding signal intensity,AgNbp2,279
same,SPOT peptide array binding signal intensity,AgRvs167,12
same,SPOT peptide array binding signal intensity,AgSho1,516
same,SPOT peptide array binding signal intensity,AgSla1-D1-D2,58
same,SPOT peptide array binding signal intensity,AgSla1-D3,12
same,SPOT peptide array binding signal intensity,CaAbp1-D1,30
same,SPOT peptide array binding signal intensity,CaAbp1-D2,20
same,SPOT peptide array binding signal intensity,CaBbc1,68.5
same,SPOT peptide array binding signal intensity,CaBem1-D1,33.5
same,SPOT peptide array binding signal intensity,CaBzz1-D1,625
same,SPOT peptide array binding signal intensity,CaBzz1-D2,247
same,SPOT peptide array binding signal intensity,CaCyk3,35
same,SPOT peptide array binding signal intensity,CaFus1,1530
same,SPOT peptide array binding signal intensity,CaHof1,2.25
same,SPOT peptide array binding signal intensity,CaHse1,130
same,SPOT peptide array binding signal intensity,CaLsb1,2.25
same,SPOT peptide array binding signal intensity,CaLsb4,62.5
same,SPOT peptide array binding signal intensity,CaMyo5,12.5
same,SPOT peptide array binding signal intensity,CaNbp2,290
same,SPOT peptide array binding signal intensity,CaRvs167,99.3
same,SPOT peptide array binding signal intensity,CaRvs167-3,854
same,SPOT peptide array binding signal intensity,CaSho1,1420
same,SPOT peptide array binding signal intensity,CaSla1-D1-D2,15
same,SPOT peptide array binding signal intensity,CaSla1-D3,118
same,SPOT peptide array binding signal intensity,ScAbp1,6
same,SPOT peptide array binding signal intensity,ScBbc1,3.5
same,SPOT peptide array binding signal intensity,ScBem1-D1,8
same,SPOT peptide array binding signal intensity,ScBzz1-D1,41.5
same,SPOT peptide array binding signal intensity,ScBzz1-D2,299
same,SPOT peptide array binding signal intensity,ScCyk3,70
same,SPOT peptide array binding signal intensity,ScFus1,1530
same,SPOT peptide array binding signal intensity,ScHof1,0.5
same,SPOT peptide array binding signal intensity,ScHse1,1470
same,SPOT peptide array binding signal intensity,ScLsb1,11.5
same,SPOT peptide array binding signal intensity,ScLsb2,55
same,SPOT peptide array binding signal intensity,ScLsb3,117
same,SPOT peptide array binding signal intensity,ScLsb4,5
same,SPOT peptide array binding signal intensity,ScMyo3,≤ 0
same,SPOT peptide array binding signal intensity,ScMyo5,≤ 0
same,SPOT peptide array binding signal intensity,ScNbp2,305
same,SPOT peptide array binding signal intensity,ScPex13,59.2
same,SPOT peptide array binding signal intensity,ScRvs167,4.83
same,SPOT peptide array binding signal intensity,ScSho1,1560
same,SPOT peptide array binding signal intensity,ScSla1-D1-D2,145
same,SPOT peptide array binding signal intensity,ScSla1-D3,18
same,SPOT peptide array binding signal intensity,SpAbp1-D1,7.5
same,SPOT peptide array binding signal intensity,SpBbc1,56.5
same,SPOT peptide array binding signal intensity,SpBzz1-D1,553
same,SPOT peptide array binding signal intensity,SpBzz1-D2,1.5
same,SPOT peptide array binding signal intensity,SpCyk3,8.5
same,SPOT peptide array binding signal intensity,SpHof1,82.2
same,SPOT peptide array binding signal intensity,SpHof1-2,8.5
same,SPOT peptide array binding signal intensity,SpHof1-3,158
same,SPOT peptide array binding signal intensity,SpHse1,613
same,SPOT peptide array binding signal intensity,SpLsb1,2.25
same,SPOT peptide array binding signal intensity,SpLsb4,42
same,SPOT peptide array binding signal intensity,SpMyo1,1.5
same,SPOT peptide array binding signal intensity,SpNbp2,207
same,SPOT peptide array binding signal intensity,SpPex13,131
same,SPOT peptide array binding signal intensity,SpRvs167,39.2
same,SPOT peptide array binding signal intensity,SpSla1-D1-D2,≤ 0
same,SPOT peptide array binding signal intensity,SpSla1-D3,10
